Calls of active or inactive are those of the source. Rule for the calls: active = hit-call score of the fitted dose curve at least 0.9, where 1 is the maximum; inactive = score below 0.9.
The molecules below were run on Forkhead box O1 (FOXO1), FOXO1 (gene 2308) (assay: LTEA_HepaRG_FOXO1: Life Technologies and Expression Analysis (LTEA) Assay for Forkhead box O1 (FOXO1) using HepaRG (AID 2283456)). Settings: mRNA level, 48 h; actives raise or lower the signal.
Method: LTEA_HepaRG is a cell based, multiplexed-readout assay that uses HepaRG, a human liver cell line, with measurements taken at 48 hours after chemical dosing on a 96-well plate.LTEA_HepaRG_FOXO1 is one of 102 assay component(s) measured in the LTEA HepaRG cell culture assay. It is a marker of Cell proliferation, survival, death.Data from the assay component LTEA_HepaRG_FOXO1 was analyzed into 1 endpoint. This assay endpoint, LTEA_HepaRG_FOXO1, was analyzed with bidirectional fitting relative to DMSO as the negative control and baseline of activity. Using a type of inducible reporter, measures of mRNA induction for gain or loss-of-signal activity can be used to understand regulation of transcription factor activity. To generalize the intended target to other relatable targets, this assay endpoint is annotated to the dna binding intended target family, where the subfamily is forkhead box protein.
A total of 1060 chemcials from the ToxCast library were tested in eight-point concentration-response experiments. Cell culture and cytotoxicity assays were conducted at Thermo Fisher Scientific's Custom Services facility (Madison, WI). A single lot of human HepaRG cells (Thermo Fisher Scientific, Frederick, MD) was used for the cell culture experiments. 96-well format collagen type I coated plates of human HepaRG cells were prepared using established methods. Briefly, cryopreserved HepaRG cells were thawed, plated at a density of approximately 100,000 cells/well in HepaRG Thaw, Plate, and General Purpose media (HPRG770, Thermo Fisher Scientific), and incubated for 48 hours. 0.5% DMSO was selected as vehicle control to balance the requisite need of DMSO in HepaRG cultures to maintain differentiation (for example, baseline metabolism, proportions of hepatocytes vs. cholangiocytes), while enabling further hepatic receptor pathway activation (for example, PXR and CAR) in response to chemical exposure. 48 hours after plating, the culture medium was replaced with HepaRG Serum-Free Incudtion Media. Cells were exposed to each test chemical in duplicate and maintained in CO2 incubators for another 48 hours. Chemical plates were thawed to room temperature and 200x concentrations of treatment groups were prepared. 8-point conentration-reponse curves were made with the highest exposure at 100 uM, followed by half-log dilutions, all in 0.5% DMSO. Each test plate contained variouse controls, induction positive controls (1mM phenobarbital), cytotoxicity positive controls ([…] aflatoxin B1), vehicle controls (0.5% DMSO), and total lysis controls (0.5% DMSO). Cell morphology images were taken using an Essen IncuCyte FLR automated microscope, with six 96-well plates imaged in about 24 minutes. Images were captured and exported and JPEG files. Spent culture media was transfered to black-well plates for the LDH assay, and remaining media was sorted at -80 C for later use. Cells were treated with RLT buffer and frozen until shipped for gene expression analysis. Total RNA was isolated from the cell suspension in 75 uL of Buffer RLT (Qiagen, Germantown, MD 20874) by Quintiles/Expression Analysis (Durham, NC) using a custom isolation procedure. Total RNA from each plate well was transferred to a preamplification plate. Fluidigm's 96.96 Dynamic ArrayTM (Fluidigm, Amsterdam, the Netherlands) technology was used for gene expression analyses by quantitative reverse transcription polymerase chain reaction (qRT-PCR, performed by Quintiles/Expression Analysis, Durham, NC)89. Standard TaqManTM Assays (Applied Biosystems/ThermoFisher Scientific, Foster City, CA) were used to assess the expression of 93 genes selected based on their selectivity and sensitivity to important hepatic receptors known to be modulated by environmental chemicals; importance in human hepatocyte functionality; and hepatotoxicity. […]

**Q.** How did the outcome turn out when `C[C@]12CCC(=O)C=C1CC[C@@H]1[C@@H]2CC[C@@]2(C)[C@H]1CC[C@]2(C)O` was run?
**A.** Its outcome is “inactive”.

**Q.** For `CN(C)CCO`, which outcome is on record?
**A.** Its outcome is “inactive”.

**Q.** How did the AC50 turn out when `NS(=O)(=O)C(F)(F)C(F)(F)C(F)(F)C(F)(F)C(F)(F)C(F)(F)C(F)(F)C(F)(F)F` was run?
**A.** The AC50 was 24.9 µM (active).

**Q.** Which outcome does the source give for `O=NN(c1ccccc1)c1ccccc1` here?
**A.** The outcome was “inactive”.

**Q.** With `O=S(=O)(O)C(F)(F)C(F)(F)C(F)(F)C(F)(F)F` as the molecule, how does the outcome read?
**A.** Its outcome is “inactive”.

**Q.** Which outcome does the source give for `CC1=C2C[C@H]3[C@@H](CC=C4C[C@@H](O)CC[C@@]43C)[C@@H]2CC[C@]12O[C@@H]1C[C@H](C)CN[C@H]1[C@H]2C` here?
**A.** The outcome was “inactive”.

**Q.** For `Clc1ccc(Cl)cc1`, which outcome is on record?
**A.** The outcome was “inactive”.

**Q.** With `CCC(C)(c1ccc(O)cc1)c1ccc(O)cc1` as the molecule, how does the outcome read?
**A.** Its outcome is “inactive”.

**Q.** For `CC(C)C(=O)OCC(C)(C)C(OC(=O)C(C)C)C(C)C` (stereo not given), which outcome is on record?
**A.** Its outcome is “inactive”.

**Q.** With `CCCCCCOC(=O)c1ccccc1C(=O)OCCCCCC` as the molecule, how does the outcome read?
**A.** The outcome was “inactive”.

**Q.** How did the outcome turn out when `ClC1=C(Cl)[C@]2(Cl)[C@@H]3[C@@H]4C[C@@H]([C@H]5O[C@@H]45)[C@@H]3[C@@]1(Cl)C2(Cl)Cl` was run?
**A.** The outcome was “inactive”.

**Q.** With `CCCN(CCC)N=O` as the molecule, how does the outcome read?
**A.** The outcome was “inactive”.

**Q.** Which outcome does the source give for `CCCCCCCCCC[N+](C)(C)CCCCCCCCCC` here?
**A.** The outcome was “inactive”.

**Q.** How did the outcome turn out when `Cc1cc2c3c(c1)C(c1ccccc1)=N[C@@H](NC(=O)c1ccncc1)C(=O)N3CC2` was run?
**A.** The outcome was “inactive”.

**Q.** With `C=CC(N)=O` as the molecule, how does the outcome read?
**A.** The outcome was “inactive”.

**Q.** For `Oc1ccc(Cl)cc1Cl`, which outcome is on record?
**A.** The outcome was “inactive”.

**Q.** `Cc1cc(-c2ccc(N)c(C)c2)ccc1N` was tested. Which outcome did it give?
**A.** Its outcome is “inactive”.

**Q.** How did the outcome turn out when `Cc1ccccc1O` was run?
**A.** Its outcome is “inactive”.

**Q.** For `Nn1cnnc1`, which outcome is on record?
**A.** Its outcome is “inactive”.

**Q.** With `CC(C)(c1ccccc1)c1ccc(O)cc1` as the molecule, how does the outcome read?
**A.** The outcome was “inactive”.

**Q.** For `CCOP(=S)(OCC)SCSC(C)(C)C`, which outcome is on record?
**A.** Its outcome is “inactive”.

**Q.** Which AC50 does the source give for `CC(c1ccc(O)cc1)(c1ccc(O)cc1)c1ccc(O)cc1` here?
**A.** The AC50 was 73.5 µM (active).

**Q.** Which outcome does the source give for `O=C(N[C@H]1CN2CCC1CC2)c1cc2ccoc2cn1` here?
**A.** The outcome was “inactive”.

**Q.** `O=C(O)C(F)(F)C(F)(F)C(F)(F)C(F)(F)C(F)(F)C(F)(F)C(F)(F)C(F)(F)F` was tested. Which outcome did it give?
**A.** Its outcome is “inactive”.

**Q.** For `Oc1c(Cl)c(Cl)c(Cl)c(Cl)c1Cl`, which AC50 is on record?
**A.** The AC50 was 6.85 µM (active).

**Q.** `c1ccc(-c2ccccc2)cc1` was tested. Which outcome did it give?
**A.** Its outcome is “inactive”.

**Q.** How did the outcome turn out when `COS(=O)(=O)OC` was run?
**A.** Its outcome is “inactive”.

**Q.** Which outcome does the source give for `ClC1=C(Cl)[C@]2(Cl)[C@@H]3[C@H]4C[C@H]([C@@H]5O[C@H]45)[C@@H]3[C@@]1(Cl)C2(Cl)Cl` here?
**A.** Its outcome is “inactive”.

**Q.** Which outcome does the source give for `ClC(Cl)=C(c1ccc(Cl)cc1)c1ccc(Cl)cc1` here?
**A.** The outcome was “inactive”.

**Q.** For `Clc1ccc(C(Cl)(Cl)Cl)cc1`, which outcome is on record?
**A.** Its outcome is “inactive”.

**Q.** `CC(C)(O)C(=O)Nc1ccc([N+](=O)[O-])c(C(F)(F)F)c1` was tested. Which AC50 did it give?
**A.** Its AC50 is 0.0468 µM (active).

**Q.** Which outcome does the source give for `C=CC(=O)NCNC(=O)C=C` here?
**A.** The outcome was “inactive”.

**Q.** Which AC50 does the source give for `CO/C=C(/C(=O)OC)c1ccccc1COc1cccc(C(F)(F)F)n1` here?
**A.** Its AC50 is 7.38 µM (active).

**Q.** `N#Cc1ccc(N(CC(N)=O)CC(F)(F)F)cc1C(F)(F)F` was tested. Which outcome did it give?
**A.** The outcome was “inactive”.

**Q.** `CCOCCOC(C)=O` was tested. Which outcome did it give?
**A.** The outcome was “inactive”.

**Q.** `CCNc1nc(NC(C)C)nc(SC)n1` was tested. Which outcome did it give?
**A.** The outcome was “inactive”.

**Q.** For `Cc1cccc(C)c1N`, which outcome is on record?
**A.** Its outcome is “inactive”.

**Q.** How did the outcome turn out when `COc1ccc(O)c(C(C)(C)C)c1` was run?
**A.** The outcome was “inactive”.

**Q.** How did the AC50 turn out when `CCC(C)c1cc([N+](=O)[O-])cc([N+](=O)[O-])c1O` (stereo not given) was run?
**A.** The AC50 was 3.37 µM (active).

**Q.** Which outcome does the source give for `CCSC(=O)N(CC)C1CCCCC1` here?
**A.** Its outcome is “inactive”.

Source: PubChem BioAssay (EPA / NIEHS)
